Drawing on PubChem BioAssay (EPA / NIEHS), this text covers outcome and AC50 for three molecules.

Results filed as inconclusive are left out. Activity calls are given as the source filed them. Rule for the calls, unless noted: active = hit-call score of the fitted dose curve at least 0.9, where 1 is the maximum; inconclusive = response in the unintended direction; inactive = score below 0.9.

The nature of assay [1]: CCTE_Mundy_HCI_Cortical_NOG_NeuriteCount: CCTE's Neurite Outgrowth Assay in rat cortical cells for Neurite Count, Mundy Lab (AID 2284212; active = hit-call score of the fitted dose curve at least 0.9, where 1 is the maximum; inactive = score below 0.9;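 note: cells fixed about two days after chemical exposure began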). Put shortly:
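Rat cortical primary cells; compound added 2 h post-plating, 1/10 dilution of working solution. Anti-betaIII-tubulin/AF488 ICC; ArrayScan neurite count vs DMSO.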

The nature of assay [2]: CCTE_Mundy_HCI_Cortical_NOG_NeuriteLength: CCTE's Neurite Outgrowth Assay in rat cortical cells for Neurite Length, Mundy Lab (AID 2284213; active = hit-call score of the fitted dose curve at least 0.9, where 1 is the maximum; inactive = score below 0.9). In short, it runs like this:
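First, rat primary cortical cells were plated and, 2 h later, given test chemical as a 1/10 dilution. Finally, βIII-tubulin immunostaining enabled automated imaging of neurite length.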

The nature of assay [3]: CCTE_Mundy_HCI_Cortical_NOG_NeuronCount: CCTE's Neurite Outgrowth Assay in rat cortical cells for Neuron Count, Mundy Lab (AID 2284236).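 Note: neurons counted by imaging betaIII-tubulin and Hoechst stained cortical cells; cells exposed to compound for about 48 hours before fixation.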 Put shortly:
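Read-out: neuron number by high-content imaging of betaIII-tubulin (Alexa Fluor-488) and Hoechst-labelled rat primary cortical cells.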

A short description of assay [4]: CCTE_Mundy_HCI_Cortical_NOG_BPCount: CCTE's Neurite Outgrowth Assay in rat cortical cells for Branch Point Count, Mundy Lab (AID 2284237; active = hit-call score of the fitted dose curve at least 0.9, where 1 is the maximum; inactive = score below 0.9). Put shortly: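 Measured 50.33 h after dosing, this morphology endpoint uses rat primary cortical cultures labelled for betaIII-tubulin. Branch points are quantified by high-content imaging, with DMSO as negative control and baseline.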

A short description of assay [5]: CCTE_Deisenroth_H295R-HTRF_384WELL_ESTRADIOL: CCTE's H295R-HTRF Assay Evaluation of Estradiol Concentration, Deisenroth Lab (AID 2284361; active = hit-call score of the fitted dose curve at least 0.9, where 1 is the maximum; inactive = score below 0.9). The conditions noted are these: actives raise or lower the signal. Put shortly:
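Estradiol secreted into medium by H295R adrenocortical cells, quantified by HTRF after 48 h dosing over a nine-point 0.001 - 100 uM final range; gain or loss versus DMSO. Parallel ATP-luminescence viability readout; n=5 experiments.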

The nature of assay [6]: CCTE_Deisenroth_H295R-HTRF_384WELL_TESTOSTERONE: CCTE's H295R-HTRF Assay Evaluation of Testosterone Concentration, Deisenroth Lab (AID 2284373; active = hit-call score of the fitted dose curve at least 0.9, where 1 is the maximum; inactive = score below 0.9). The conditions noted are these: actives raise or lower the signal. In short, it runs like this: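 Secreted testosterone was quantified by HTRF immunoassay of medium from human adrenocortical H295R cells after 48 h chemical exposure at 0.001–100 uM final. Gain or loss was fitted against DMSO. ATP-based viability was read on matched wells, five experimental replicates.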

Assay [7] is described as follows: CCTE_Deisenroth_H295R-HTRF_384WELL_CTOX: Cytotoxicity Assessment in CCTE's H295R-HTRF Assay, Deisenroth Lab (AID 2284380). In short, it runs like this: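 Luminescent ATP viability readout (CellTiter-Glo 2.0), multiplexed on plates used for hormone sampling, after 48 h chemical exposure. Human H295R cells; final concentrations 0.001–100 uM in nine steps, technical triplicates, five experiments; DMSO baseline.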

Assay [8] concerns the target Estrogen receptor (Homo sapiens) (UniProt P03372). In words: CCTE_Deisenroth_AIME_96WELL_LUC_Active: CCTE's 96-well Estrogen Receptor Transactivation Assay with AIME metabolic competence (ERTA luciferase; metabolism positive), Deisenroth Lab (AID 2284023). Put shortly:
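Metabolism-positive mode: induced rat hepatic S9 in alginate microspheres conditions test solutions (0.002 - 200 uM, 10 points) for 2 hours. VM7Luc4E2 ER luciferase reporter cells then exposed 24 h; positive-direction fit against 17beta-estradiol, n=4 typical.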

Assay [9] has the same target. Description: CCTE_Deisenroth_AIME_96WELL_LUC_Inactive: CCTE's 96-well Estrogen Receptor Transactivation Assay without AIME metabolic competence (ERTA luciferase; metabolism negative), Deisenroth Lab (AID 2284025). Put shortly: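 Metabolism-negative arm: chemicals (0.002–200 uM, 10 points) incubated 2 h with alginate-water microspheres, then medium moved onto VM7Luc4E2 cells for 24 h luciferase read-out. Positive direction vs 17beta-estradiol; n≥4 experiments.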

Assay [10] in a line: CCTE_Deisenroth_AIME_96WELL_CTox_Active: Cytotoxicity Assessment (CTOX) in CCTE's 96-well Estrogen Receptor Transactivation Assay with AIME metabolic competence (metabolism positive), Deisenroth Lab (AID 2284028). Put shortly: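 Cytotoxicity in VM7Luc4E2 breast cells after 24 h exposure to medium from a 2 h metabolic pre-incubation with induced rat hepatic S9 in alginate microspheres; fluorescent live-cell protease readout, 10-point series 0.002–200 uM, n=4.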

The nature of assay [11]: CCTE_Deisenroth_AIME_96WELL_CTox_Inactive: Cytotoxicity Assessment (CTOX) in CCTE's 96-well Estrogen Receptor Transactivation Assay without AIME metabolic competence (metabolism negative), Deisenroth Lab (AID 2284029). In short, it runs like this: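 Metabolism-negative mode: alginate-water lids without rat S9, 2 h pre-incubation of 10-point series (0.002 - 200 uM). Conditioned medium on VM7Luc4E2 cells 24 h; loss of fluorescent live-cell protease signal marks cytotoxicity.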

Sequence of Estrogen receptor (Homo sapiens) (P03372 whole entry, looked up): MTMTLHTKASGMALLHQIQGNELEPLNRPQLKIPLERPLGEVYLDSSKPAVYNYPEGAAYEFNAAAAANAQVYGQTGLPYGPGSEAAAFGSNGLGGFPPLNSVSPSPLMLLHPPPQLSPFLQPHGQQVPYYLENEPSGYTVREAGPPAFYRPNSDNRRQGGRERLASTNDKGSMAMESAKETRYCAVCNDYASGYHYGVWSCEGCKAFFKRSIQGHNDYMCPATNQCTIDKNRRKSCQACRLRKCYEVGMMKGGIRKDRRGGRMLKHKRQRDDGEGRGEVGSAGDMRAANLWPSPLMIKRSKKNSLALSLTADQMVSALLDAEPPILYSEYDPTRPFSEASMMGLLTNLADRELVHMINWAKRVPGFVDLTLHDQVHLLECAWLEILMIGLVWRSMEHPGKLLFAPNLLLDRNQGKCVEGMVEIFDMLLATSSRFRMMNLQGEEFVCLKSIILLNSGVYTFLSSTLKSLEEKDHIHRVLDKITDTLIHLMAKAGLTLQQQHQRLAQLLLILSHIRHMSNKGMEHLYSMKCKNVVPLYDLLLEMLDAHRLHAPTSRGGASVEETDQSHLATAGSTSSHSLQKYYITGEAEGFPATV

Turning to `CCN(CC)CCCC(C)Nc1nc(C)cc(Nc2ccc3nc(C)cc(N)c3c2)n1` (stereo unspecified), the molecule was called inactive in [1], in assay [2], in assay [3] and in assay [4].

Turning to `Clc1ccc(COC(Cn2ccnc2)c2ccc(Cl)cc2Cl)cc1` (stereo unspecified), the AC50 was 0.703 µM (active) in assay [5] and 0.327 µM (active) in assay [6]. The outcome in [7] was inactive.

In the case of `c1ccc([C@H]2O[C@H]2c2ccccc2)cc1`, the AC50 in [8] was 66.7 µM (active); in assay [9], 72.1 µM (active). The outcome in assay [10] and in assay [11] was inactive.
